The text below walks through data of PubChem BioAssay (NCATS).

A number with no mark means an inactive call. Results filed as inconclusive are left out. Activity calls are given as the source filed them. Unless noted, calls follow the shape of the dose curve; as a rule, active = well fitted curve in either direction with a large enough effect (not every such curve was filed as active); inconclusive = small, poorly fitted or top-dose-only effect, or another doubt; inactive = flat fitted curve, though single readings scatter.

Assay [1] concerns the target Lysosomal acid glucosylceramidase (Homo sapiens) (UniProt P04062). Briefly: Glucocerebrosidase-p2 (AID 348; in the data active = potency below about 10 µM; also: potency is read from the fitted curve at half-maximal effect). The following applies: purified GBA, blue fluorogenic substrate, 40 min. The procedure, abridged:
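Normal human glucocerebrosidase (0.2 nM) with blue fluorogenic substrate (80 uM final) in citrate/phosphate pH 5.9 with 10mM sodium taurocholate, 0.01% tween-20; 40 min RT, NaOH/glycine stop; fluorescence Ex 365/Em 440; AC50 from a titration from 0.6 nM upwards.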

The nature of assay [2]: AP1 Signaling Pathway (AID 357).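 Also: ME-180 reporter cells stimulated with EGF at its EC50 level; % is scaled to controls: 0 for no effect and ±100 for the full control effect.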 The following applies: ME-180 AP-1-bla reporter, EGF-induced, beta-lactamase ratio, 5 h; at 7.69 µM (top of the series) unless noted. The procedure, abridged: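 Titration-series screen for positive or negative modulators of EC50 EGF-induced signaling in ME-180 cells carrying an AP-1-driven beta-lactamase reporter. After 5 hours at 37 degrees Celsius, CCF4 460nm/530nm emission ratio gave %Activity; AC50 values derived.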

The nature of assay [3]: NFAT Signaling Pathway (AID 444).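 Also: carbachol stimulus at about its EC50 of 1 µM final; % is scaled to controls: 0 for no effect and ±100 for the full control effect.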 Particulars: Jurkat NFAT-bla M1, carbachol, beta-lactamase ratio, 5 h; at 7.69 µM (top of the series) unless noted. The method, boiled down:
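Jurkat cells carrying an NFAT-driven β-lactamase reporter and co-transfected muscarinic M1 receptor were treated with compound plus carbachol (1 uM final, an EC50 level) for 5 h at 37 °C. CCF4 loading followed for 1 h at RT; 460/530 nm ratio gave %activity.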

Assay [4] addresses Glucocorticoid receptor (Homo sapiens) (UniProt P04150). Briefly: GR-GFP Redistribution (AID 450;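 active = compounds whose dose series gives a full or clear partial fitted curve of increased nuclear translocation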; also: potency is read from the fitted curve at half-maximal effect). The following applies: U2OS GR-GFP nuclear translocation, laser cytometry, 2 h.
Assay [5] shares this target. Briefly: GR-EFC Redistribution (AID 451; calls by dose curve; also: potency is read from the fitted curve at half-maximal effect). Particulars: CHO-K1 GR-EFC translocation, beta-gal luminescence, 2 h. The method, boiled down: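 CHO-K1 cells stably expressing nuclear-localized β-gal enzyme acceptor and GR fused C-terminally to the enzyme donor fragment; ligand-driven nuclear translocation restores β-gal by complementation. Compounds titrated up to 46 uM final, 2 h at 37 °C; luminescence read.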

Assay [6] deals with Mitogen-activated protein kinase 10 (Mus musculus) (UniProt Q61831). As to the kind of experiment: JNK3 AlphaScreen Assay (AID 530).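 Also: kinase came from lysate of stimulated human HepG2 cells; signal reports phosphorylation of biotinylated GST-cJun 1-79 at Ser73 with 10 µM ATP; % is scaled to controls: 0 for no effect and ±100 for the full control effect.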 The following applies: JNK3 lysate, c-Jun phosphorylation; series mostly up to 57.1 µM. The procedure, abridged:
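Phosphorylation of biotinylated GST-cJun(1-79) at Ser73 is measured by AlphaScreen proximity luminescence. Enzyme is JNK3 in HepG2 lysates activated with interleukin-1beta and tumor necrosis factor alpha; ATP is 10 uM final.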

Assay [7] is described as follows: Primary qHTS for small molecule stabilizers of the endoplasmic reticulum resident proteome: Secreted ER Calcium Modulated Protein (SERCaMP) assay (AID 1508630; active = well fitted curve in the direction sought with a large enough effect; an effect the other way counts as inactive or inconclusive; also: % is scaled to controls: 0 for no effect and ±100 for the full control effect). The following applies: SH-SY5Y GLuc-SERCaMP (Gaussia luciferase released on ER calcium loss) secretion, thapsigargin, luminescence; series mostly up to 38.4 µM. The procedure, abridged: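 The SH-SY5Y reporter protocol was run at 3 concentrations up to 38.3 uM (primary) or 11 concentrations (follow-up): 16 h compound, 100 nM thapsigargin for 4 h, then extracellular luciferase luminescence.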

Assay [8] is described as follows: Stat Signaling Pathway (AID 446). The following applies: ME-180 (cervical carcinoma) SIE beta-lactamase reporter, IL-6 stimulated, 5 h; at 7.69 µM (top of the series) unless noted. The method, boiled down:
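Overnight-plated ME-180 cells bearing a STAT Inducible Element beta-lactamase reporter; 5 h co-exposure to compound and 40 pM IL-6; values normalized to 300 pM IL-6 and 125 nM JAK inhibitor controls.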

The target in assay [9] is 3',5'-cyclic-AMP phosphodiesterase 4B (Homo sapiens) (UniProt Q07343). Briefly: qHTS Assay for Inhibitors of PDE-IV (AID 607; active = well fitted activation curve with a large enough effect in the main read-out, with a control signal flat, not every such curve was filed as active; also: % of control where 0% means no effect). The following applies: HEK293 ACTOne CNG channel cells, membrane potential fluorescence; series mostly up to 22.9 µM. The method, boiled down: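 Live HEK293 cells with a modified cyclic nucleotide-gated (CNG) channel report intracellular cAMP via membrane-potential dye fluorescence (ex 535/em 590 nm). Endogenous PDE-IV was targeted. Compounds were tested at up to 22.9 uM final; RO 20-1724 100 uM served as control.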
Sequence of 3',5'-cyclic-AMP phosphodiesterase 4B (Homo sapiens) (Q07343 whole entry, looked up): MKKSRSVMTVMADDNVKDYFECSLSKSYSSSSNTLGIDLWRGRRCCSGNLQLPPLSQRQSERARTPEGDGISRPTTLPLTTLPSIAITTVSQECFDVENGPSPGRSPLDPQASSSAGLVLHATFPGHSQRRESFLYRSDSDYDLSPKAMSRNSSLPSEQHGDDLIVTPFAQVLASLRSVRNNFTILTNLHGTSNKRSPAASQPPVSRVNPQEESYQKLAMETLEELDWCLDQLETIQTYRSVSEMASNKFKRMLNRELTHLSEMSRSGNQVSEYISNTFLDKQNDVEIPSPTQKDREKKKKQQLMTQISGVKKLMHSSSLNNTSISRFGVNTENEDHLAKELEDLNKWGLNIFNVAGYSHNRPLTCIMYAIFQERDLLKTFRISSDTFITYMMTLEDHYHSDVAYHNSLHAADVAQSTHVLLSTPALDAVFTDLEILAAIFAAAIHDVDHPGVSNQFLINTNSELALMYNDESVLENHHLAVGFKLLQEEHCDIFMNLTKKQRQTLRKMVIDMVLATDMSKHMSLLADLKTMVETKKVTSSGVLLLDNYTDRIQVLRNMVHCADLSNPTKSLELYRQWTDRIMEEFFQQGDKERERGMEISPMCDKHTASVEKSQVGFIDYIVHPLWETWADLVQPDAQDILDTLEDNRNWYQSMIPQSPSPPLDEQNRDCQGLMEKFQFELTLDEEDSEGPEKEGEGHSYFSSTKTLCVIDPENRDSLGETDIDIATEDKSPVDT

Assay [10] concerns the target Cytochrome P450 3A4 (Homo sapiens) (UniProt P08684). As to the kind of experiment: qHTS Assay for Activators of Cytochrome P450 3A4 (AID 885; active = well fitted curve in the direction sought with a large enough effect; an effect the other way counts as inactive or inconclusive; also: nearly all actives have a fitted effect of over 65% in size). Particulars: recombinant CYP3A4, Luciferin-PPXE luminescence, 60 min; series mostly up to 57.1 µM. The procedure, abridged: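 Using 20nM recombinant human CYP3A4 in potassium phosphate (200mM), substrate Luciferin-PPXE at 25uM, luminescent luciferin detection followed a 60-min RT NADPH reaction; data scaled to 57 uM ketoconazole.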

The target of assay [11] is Cytochrome P450 2C9 (Homo sapiens) (UniProt P11712). As to the kind of experiment: qHTS Assay for Inhibitors and Substrates of Cytochrome P450 2C9 (AID 883; active = well fitted curve in the direction sought with a large enough effect; an effect the other way counts as inactive or inconclusive; also: potency is read from the fitted curve at half-maximal effect; nearly all actives have a fitted effect of over 60% in size). The following applies: recombinant CYP2C9, luciferin-H luminescence, 60 min; series mostly up to 57.1 µM. The method, boiled down: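 CYP2C9 deoxyluciferin hydroxylation, 37C, 60 min with NADPH regeneration; 10nM enzyme, 100uM Luciferin-H (KM). Glo detection reagent stopped reaction; luminescence normalized to sulphaphenazole (57uM) full inhibition.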
Sequence of Cytochrome P450 2C9 (Homo sapiens) (P11712 whole entry, looked up): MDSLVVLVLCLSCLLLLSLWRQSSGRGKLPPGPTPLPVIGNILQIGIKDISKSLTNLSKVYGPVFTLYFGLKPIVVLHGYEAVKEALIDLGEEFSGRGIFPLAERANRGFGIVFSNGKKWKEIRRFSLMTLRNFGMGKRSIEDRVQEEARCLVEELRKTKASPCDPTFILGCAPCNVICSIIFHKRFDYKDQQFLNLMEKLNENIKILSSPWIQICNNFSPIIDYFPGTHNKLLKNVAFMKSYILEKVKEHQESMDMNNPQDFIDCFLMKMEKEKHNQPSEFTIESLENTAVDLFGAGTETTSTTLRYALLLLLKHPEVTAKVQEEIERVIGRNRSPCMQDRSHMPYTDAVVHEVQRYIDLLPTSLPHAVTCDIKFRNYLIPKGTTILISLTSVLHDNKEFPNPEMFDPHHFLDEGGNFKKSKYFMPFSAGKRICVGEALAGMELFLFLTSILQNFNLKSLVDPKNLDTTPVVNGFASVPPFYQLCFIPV

The target of assay [12] is Cytochrome P450 3A4 (Homo sapiens) (UniProt P08684). As to the kind of experiment: qHTS Assay for Inhibitors and Substrates of Cytochrome P450 3A4 (AID 884; active = well fitted curve in the direction sought with a large enough effect; an effect the other way counts as inactive or inconclusive; also: potency is read from the fitted curve at half-maximal effect; nearly all actives have a fitted effect of over 50% in size). Particulars: recombinant CYP3A4, Luciferin-PPXE luminescence; series mostly up to 57.1 µM. The method, boiled down:
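Luminescent readout of luciferin produced by CYP3A4 (20 nM) dealkylation of Luciferin-PPXE, 25 uM (its KM). NADPH-driven reaction ran 60 min at RT after 10 min compound preincubation; data scaled to 57 uM ketoconazole as 100% inhibition.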

Assay [13] concerns the target Cytochrome P450 2C19 (Homo sapiens) (UniProt P33261). As to the kind of experiment: qHTS Assay for Inhibitors and Substrates of Cytochrome P450 2C19 (AID 899; active = well fitted curve in the direction sought with a large enough effect; an effect the other way counts as inactive or inconclusive; also: potency is read from the fitted curve at half-maximal effect; nearly all actives have a fitted effect of over 60% in size). Particulars: recombinant CYP2C19, luciferin-H EGE luminescence; series mostly up to 57.1 µM. The method, boiled down: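 In 50mM KPO4, the reaction held 5nM enzyme and KM-level (10uM) Luciferin-H EGE; it ran 60 min at 37C after NADPH regeneration and a 10 min compound preincubation. Luminescence values were scaled to 57uM ketoconazole as complete inhibition.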

The target in assay [14] is Cytochrome P450 2D6 (Homo sapiens) (UniProt P10635). As to the kind of experiment: qHTS Assay for Inhibitors and Substrates of Cytochrome P450 2D6 (AID 891; active = well fitted curve in the direction sought with a large enough effect; an effect the other way counts as inactive or inconclusive; also: potency is read from the fitted curve at half-maximal effect; nearly all actives have a fitted effect of over 60% in size). The following applies: recombinant CYP2D6, luciferin-ME EGE luminescence; series mostly up to 57.1 µM. The procedure, abridged: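 Luminescent read-out of luciferin formed by 5 nM human CYP2D6 demethylating 30 uM Luciferin-ME EGE (Km level) over 60 min at room temperature after NADPH regeneration addition. Data normalized to full inhibition by 1.43 uM quinidine.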
Sequence of Cytochrome P450 2D6 (Homo sapiens) (P10635 whole entry, looked up): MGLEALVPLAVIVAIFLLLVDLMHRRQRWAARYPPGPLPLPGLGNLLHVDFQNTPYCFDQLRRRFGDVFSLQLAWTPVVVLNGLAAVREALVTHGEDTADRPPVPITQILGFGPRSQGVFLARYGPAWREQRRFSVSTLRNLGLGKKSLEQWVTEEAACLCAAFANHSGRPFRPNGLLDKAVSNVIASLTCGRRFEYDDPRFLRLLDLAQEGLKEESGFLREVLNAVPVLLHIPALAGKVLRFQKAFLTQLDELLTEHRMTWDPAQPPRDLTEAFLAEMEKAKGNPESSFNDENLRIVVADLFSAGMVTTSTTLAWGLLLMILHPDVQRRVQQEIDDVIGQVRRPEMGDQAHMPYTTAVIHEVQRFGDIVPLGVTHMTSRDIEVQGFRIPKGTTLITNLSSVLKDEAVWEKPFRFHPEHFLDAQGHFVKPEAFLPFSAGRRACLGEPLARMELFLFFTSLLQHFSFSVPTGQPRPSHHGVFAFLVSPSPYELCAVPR

Sequence of Cytochrome P450 3A4 (Homo sapiens) (P08684 whole entry, looked up): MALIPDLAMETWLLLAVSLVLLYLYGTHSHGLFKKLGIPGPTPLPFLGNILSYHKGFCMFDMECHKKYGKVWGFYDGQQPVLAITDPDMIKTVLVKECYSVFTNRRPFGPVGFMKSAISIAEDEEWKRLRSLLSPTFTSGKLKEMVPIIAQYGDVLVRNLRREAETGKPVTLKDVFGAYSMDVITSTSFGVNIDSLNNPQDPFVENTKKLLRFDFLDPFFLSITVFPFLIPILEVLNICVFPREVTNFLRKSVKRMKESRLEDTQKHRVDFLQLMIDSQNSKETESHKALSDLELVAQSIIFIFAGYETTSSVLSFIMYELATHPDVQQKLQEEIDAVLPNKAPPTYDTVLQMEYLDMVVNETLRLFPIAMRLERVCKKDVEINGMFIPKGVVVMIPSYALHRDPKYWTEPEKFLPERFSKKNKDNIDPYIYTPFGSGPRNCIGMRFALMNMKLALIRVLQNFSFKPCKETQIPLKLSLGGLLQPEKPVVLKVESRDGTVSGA
Sequence of Lysosomal acid glucosylceramidase (Homo sapiens) (P04062 whole entry, looked up): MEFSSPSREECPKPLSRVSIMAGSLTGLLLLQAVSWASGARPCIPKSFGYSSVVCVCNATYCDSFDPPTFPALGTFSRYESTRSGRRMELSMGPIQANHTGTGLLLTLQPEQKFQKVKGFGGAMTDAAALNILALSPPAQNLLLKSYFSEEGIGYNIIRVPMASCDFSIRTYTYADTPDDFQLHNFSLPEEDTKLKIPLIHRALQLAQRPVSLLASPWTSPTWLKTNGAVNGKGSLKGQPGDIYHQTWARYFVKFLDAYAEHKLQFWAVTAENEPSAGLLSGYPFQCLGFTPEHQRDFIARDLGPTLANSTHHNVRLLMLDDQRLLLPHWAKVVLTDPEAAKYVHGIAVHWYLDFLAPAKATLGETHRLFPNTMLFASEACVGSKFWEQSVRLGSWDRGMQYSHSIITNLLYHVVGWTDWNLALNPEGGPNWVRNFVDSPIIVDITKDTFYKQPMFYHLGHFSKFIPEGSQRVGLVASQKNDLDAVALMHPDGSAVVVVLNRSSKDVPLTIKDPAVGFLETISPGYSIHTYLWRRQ
Sequence of Glucocorticoid receptor (Homo sapiens) (P04150 whole entry, looked up, the tested form may be a part): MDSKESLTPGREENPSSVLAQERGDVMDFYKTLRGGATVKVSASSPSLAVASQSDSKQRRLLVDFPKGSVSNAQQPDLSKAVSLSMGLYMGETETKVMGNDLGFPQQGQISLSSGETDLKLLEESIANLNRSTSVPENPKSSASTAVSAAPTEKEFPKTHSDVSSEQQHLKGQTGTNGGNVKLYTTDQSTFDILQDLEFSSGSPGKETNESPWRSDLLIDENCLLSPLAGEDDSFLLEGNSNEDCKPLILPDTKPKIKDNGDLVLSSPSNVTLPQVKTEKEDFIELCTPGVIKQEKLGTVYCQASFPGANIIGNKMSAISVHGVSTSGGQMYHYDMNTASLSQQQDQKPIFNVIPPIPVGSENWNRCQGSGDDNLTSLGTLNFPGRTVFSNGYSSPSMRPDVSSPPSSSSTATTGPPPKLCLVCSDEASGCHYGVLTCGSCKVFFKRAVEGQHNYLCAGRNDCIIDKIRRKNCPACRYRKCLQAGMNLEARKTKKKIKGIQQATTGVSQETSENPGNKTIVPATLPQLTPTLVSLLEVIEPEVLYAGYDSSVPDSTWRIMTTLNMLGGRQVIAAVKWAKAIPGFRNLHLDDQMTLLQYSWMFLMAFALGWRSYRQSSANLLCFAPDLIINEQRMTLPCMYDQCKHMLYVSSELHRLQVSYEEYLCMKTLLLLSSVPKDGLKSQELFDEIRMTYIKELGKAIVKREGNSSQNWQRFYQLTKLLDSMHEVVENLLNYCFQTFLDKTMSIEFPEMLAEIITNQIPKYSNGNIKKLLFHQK
Sequence of Cytochrome P450 2C19 (Homo sapiens) (P33261 whole entry, looked up): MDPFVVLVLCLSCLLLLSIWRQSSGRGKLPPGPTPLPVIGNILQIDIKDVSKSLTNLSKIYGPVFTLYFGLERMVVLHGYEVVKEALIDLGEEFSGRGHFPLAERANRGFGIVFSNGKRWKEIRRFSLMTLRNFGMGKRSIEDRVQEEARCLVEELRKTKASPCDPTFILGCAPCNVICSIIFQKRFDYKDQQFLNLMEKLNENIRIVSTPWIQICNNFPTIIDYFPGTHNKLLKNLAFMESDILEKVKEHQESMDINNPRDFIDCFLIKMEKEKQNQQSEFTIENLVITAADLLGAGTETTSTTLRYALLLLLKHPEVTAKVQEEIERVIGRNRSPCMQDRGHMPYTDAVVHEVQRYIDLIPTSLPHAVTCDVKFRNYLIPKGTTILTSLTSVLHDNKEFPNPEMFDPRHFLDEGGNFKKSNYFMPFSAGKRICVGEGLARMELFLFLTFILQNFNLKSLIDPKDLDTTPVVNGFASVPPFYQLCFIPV

On to `N#CCCn1c(=O)cnc2cnc(Nc3ccccc3)nc21`, for which the Potency was above 11.4 µM in assay [1], above 9.22 µM in [4] and above 46 µM in assay [5]. The activity change, negative = inhibition in assay [2] was -26.6%; in assay [3], -3.19%. Further, the Potency result in assay [6] was “inactive”. Moreover, the outcome in assay [7] was inactive.

For the compound `COc1ccc(NC(=O)N2CCCC3(CCN(C(=O)c4cccn4C)CC3)C2)cc1`, the Potency was above 11.4 µM in assay [1] and above 46 µM in assay [5]. The activity change, negative = inhibition in assay [2] was -2.59%; in assay [3], -20.9%. Besides, in assay [8], the activity, negative = inhibition was -3.06%. Moreover, the Potency entry in assay [6], in [9] and in assay [10] was “inactive” each time. In addition, in [7], the result was inactive.

On to `O=C(c1csnn1)N1CCC[C@@]2(CCN(Cc3ccccc3)C2)C1`, for which the Potency is above 11.4 µM in [1] and above 46 µM in assay [5]. Further, the results for the activity change, negative = inhibition in [2] and in [3] were -14.5% and 1.87%, respectively. In addition, the activity, negative = inhibition in [8] is -1.23%. The Potency entry in assay [6] and in [9] was “inactive” in each case. In assay [7], the result was inactive.

Regarding `O=C(c1csnn1)N1CCC[C@@]2(CCN(c3ccccc3)C2)C1`, the Potency was above 11.4 µM in assay [1] and above 46 µM in assay [5]. Moreover, the activity change, negative = inhibition in [2] is -5.43%; in [3], -8.4%. In addition, the activity, negative = inhibition in assay [8] was -7.17%. Further, the Potency result in assay [6] and in [9] was “inactive” each time. For the same compound, in assay [7], the result was inactive.

As for `O=S(=O)(c1ccccc1)N1CCC2(CCCN(c3ccccc3)C2)CC1`, the Potency was above 11.4 µM in assay [1]; above 46 µM in [5]; 1.26 µM (active) in assay [11]; 3.98 µM (active) in assay [12]; 1.58 µM (active) in assay [13]. Also, the activity change, negative = inhibition was 17.4% in assay [2] and -15.8% in assay [3]. The activity, negative = inhibition in [8] was 7.82%. Moreover, the Potency entry in assay [6], in assay [9] and in assay [10] was “inactive” each time. In addition, the outcome in [7] was inactive.

Take `O=S(=O)(c1ccccc1)N1CCC2(CCN(c3ccccc3)CC2)CC1`: the Potency in assay [1] is above 11.4 µM; in assay [5] it was above 46 µM. Also, the results for the activity change, negative = inhibition in assay [2] and in assay [3] were 6.91% and -1.26%, respectively. In [8], the activity, negative = inhibition was -14.2%. Moreover, the Potency entry in [6], in assay [9] and in [10] was “inactive” in each case. Further, in assay [7], the result was inactive.

Take `O=S(=O)(c1ccccc1)N1CCC2(CCCN(C(c3ccccc3)c3ccccc3)C2)CC1`: the Potency in assay [1] is above 11.4 µM; in assay [5], above 46 µM; in [12] it was 2 µM (active); in [14], 0.501 µM (active). In addition, the activity change, negative = inhibition in assay [2] was -2.18%; in assay [3] it was -9.54%. Besides, the activity, negative = inhibition in assay [8] was -3.12%. Also, the Potency result in [6], in [9] and in assay [10] was “inactive” in each case. In assay [7], the result was inactive.
